HT1080 IDH1KD tx: toxicity to HT-1080 IDH1 knockdown cells (counter line); actives 2% (n = 360,000); HT-1080 IDH1 knockdown viability, ATP luminescence, 48 h; AID 686971; Potency, µM (series often up to 46.1 µM), for the others: top-dose activity, negative = toxicity, usual class: cytotoxic;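 further: potency means the concentration at half of the fitted maximal effect; 0% = DMSO wells and -100% = cell-free medium wells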
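IDH1KD HT-1080 cells, 750/well, RPMI + 5% FBS; compound pinned after 2 h settling; 48 h, 37 °C; CellTiter-Glo luminescence; % activity normalised to DMSO and no-cell wells; curves fitted, classed by r2 and efficacy.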
HepG2 viability: HepG2 cytotoxicity, counter-screen for TGF-b inhibitors; HepG2 CAGA-GFP viability, ATP luminescence, 18 h; Potency, µM (titrated, usually from 46.1 µM), without a hit: at the highest dose activity change, negative = cytotoxicity, hits mostly cytotoxic; actives 0.76% (n = 410,000); further: potency means the concentration at half of the fitted maximal effect
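HepG2 CAGA-GFP cells (1000/well, DMEM with 1% FBS) received compound, then TGF-beta at 500 pg/mL final, and were incubated 18 hours at 37 degrees C. Viability was read by CellTiter-Glo luminescence. Media-only wells were set as complete cell-killing and DMSO as no toxicity.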
Giardia killer: Giardia lamblia killing; Giardia lamblia trophozoite viability; activity change, % at 7.66 µM, hits read low; actives 0.15% (n = 340,000); AID 540267; in the data active means activity change below about -80%; inconclusive means between about -30% and that limit;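 further: parasites exposed to compound for two days anaerobically before the ATP read; on the % scale 0 is the no-effect control and ±100 the full control effect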
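Luminescent ATP signal served as the viability read-out, measured 15-30 min after adding ATP detection reagent to trophozoites that had been incubated with compounds for 48 hrs at 37 deg C anaerobically at 100 cells/well.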
HT1080NT lethal: kills 2HG-producing HT-1080-NT fibrosarcoma cells. HT-1080-NT fibrosarcoma viability, CellTiter-Glo ATP luminescence, 48 h. actives 1.6% (n = 360,000). Potency, µM (top dose mostly 46.1 µM), for inactives: at the top dose activity, negative = less viability, hits mostly cytotoxic;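 further: NT is the 2HG producing partner of a matched IDH1 knockdown line; potency means the concentration at half of the fitted maximal effect; 0% = DMSO-treated cells and -100% = media-only wells without cells; nearly all actives have a fitted effect of over 55% in size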
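HT-1080-NT fibrosarcoma cells (2HG-overproducing), 750 cells/well in RPMI with 5% FBS, dosed after 2 h and incubated 48 h at 37C. CellTiter-Glo luminescence normalized to DMSO and no-cell wells; concentration-response curves fitted and classed.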
TGFb SMAD3 inh: blocks TGF-b signaling; actives 1.2% (n = 410,000); HepG2 CAGA-GFP TGF-b/SMAD3 reporter, GFP fluorescence, 18 h; TGF-beta stimulated, 500 pg/mL final; Potency, µM (doses to about 46.1 µM), without a hit: at the highest dose activity, negative = inhibition, hits mostly inhibitors; further: potency means the concentration at half of the fitted maximal effect; on the % scale 0 is the no-effect control and ±100 the full control effect; nearly all actives have a fitted effect of over 65% in size
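TGF-beta reporter screen: HEPG2 CAGA-GFP, 1% FBS, 500 pg/mL TGF-beta final, 18 h; per-cell GFP summed per well; curves fitted and categorized by class.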
IL-1B inflam inh: blocks inflammasome-driven IL-1 beta release; THP-1 LPS/ATP IL-1B secretion, AlphaLISA, 16 h; hits give low values; activity change, % at 57.5 µM; actives 4.7% (n = 360,000); in the data active means activity change below about -50%; inconclusive means mostly about -30% to -49%; further: on the % scale 0 is the no-effect control and ±100 the full control effect
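Secreted IL-1B measured by AlphaLISA bead assay after 16 h compound exposure of THP-1 cells; compounds (final up to 57.5 uM) added 1 h before LPS (250 ng/mL) and ATP (1.25 mM) stimulation; lower signal means less secretion.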
* = called active by the depositor. Most compounds without a hit are left out; they make up all but 6.5% or so of the library. Unless noted, the call rests on the fitted dose curve; in most records, active means well fitted curve in the direction sought with a large enough effect; inconclusive means small, poorly fitted or top-dose-only effect, or another doubt; inactive means no such curve, though single readings can be large; an effect the other way counts as inactive or inconclusive.

COc1ccc(CCN(C(=O)c2snc(C(N)=O)c2N)C(C(=O)NCC2CCCO2)c2ccc(F)cc2)cc1OC (stereo not given) was read as HT1080 IDH1KD tx 7%, HepG2 viability 6%, Giardia killer 14, HT1080NT lethal 15%, TGFb SMAD3 inh 13% and IL-1B inflam inh 2.
COCCN(CC(=O)NC1CCCCC1)C(=O)/C=C/C(=O)c1ccc(OC)cc1O was read as HT1080 IDH1KD tx inconclusive, HepG2 viability 13µM*, Giardia killer 1, HT1080NT lethal 23µM*, TGFb SMAD3 inh inconclusive and IL-1B inflam inh -101*.
O=C(NC1CCN(Cc2ccccc2)CC1)c1ccccc1OCc1ccccc1 was read as HT1080 IDH1KD tx -2%, HepG2 viability -55%, Giardia killer 39, HT1080NT lethal 9%, TGFb SMAD3 inh -31% and IL-1B inflam inh -3.
`CC/C(=N\NC(=O)CSCc1ccccc1Br)c1ccc2c(c1)OCCO2` gave HT1080 IDH1KD tx 10%, HepG2 viability 7%, Giardia killer 3, HT1080NT lethal 12%, TGFb SMAD3 inh 15% and IL-1B inflam inh 12.
Screening CC(C)C(NC(=O)c1ccc(S(=O)(=O)N2CCOCC2)cc1)c1nc2ccccc2[nH]1 (stereo not given) returned HT1080 IDH1KD tx 1%, HepG2 viability 7%, Giardia killer 15, HT1080NT lethal inconclusive, TGFb SMAD3 inh 4% and IL-1B inflam inh 3.
For COc1ccc(C)cc1Nc1n[n+](-c2ccccc2)c(-c2ccc(N(C)C)cc2)s1 the results were HT1080 IDH1KD tx -3%, HepG2 viability -41%, Giardia killer -22, HT1080NT lethal -22%, TGFb SMAD3 inh -17% and IL-1B inflam inh -67*.
COc1ccc(-n2cc(-c3ccccc3)c3c(N4CCOCC4)ncnc32)cc1 was read as HT1080 IDH1KD tx inconclusive, HepG2 viability 11%, Giardia killer 7, HT1080NT lethal inconclusive, TGFb SMAD3 inh inconclusive and IL-1B inflam inh -146*.
O=C(c1cccs1)N1CCC(c2nc(-c3ccc(S(=O)(=O)N4CCOCC4)cc3)no2)CC1 was read as HT1080 IDH1KD tx -28%, HepG2 viability -9%, Giardia killer -3, HT1080NT lethal -6%, TGFb SMAD3 inh -1% and IL-1B inflam inh -7.
`Cn1c(SCc2c(F)cccc2Cl)nc2ccccc2c1=O` gave HT1080 IDH1KD tx 7%, HepG2 viability 2%, Giardia killer -11, HT1080NT lethal 5%, TGFb SMAD3 inh 3% and IL-1B inflam inh 0.
`COc1ccccc1CN1CCN(C(=O)c2cccc3ccccc23)CC1` gave HT1080 IDH1KD tx 1%, HepG2 viability -40%, Giardia killer -10, HT1080NT lethal 3%, TGFb SMAD3 inh -25% and IL-1B inflam inh -11.
Screening Cc1ccc(/C=N/NC(=O)c2ccc(NC(=O)c3ccccc3Cl)cc2)o1 returned HT1080 IDH1KD tx -1%, HepG2 viability 0%, Giardia killer 12, HT1080NT lethal 0%, TGFb SMAD3 inh 0% and IL-1B inflam inh -71*.
COc1cccc(Nc2nc(CN)cs2)n1 was read as HT1080 IDH1KD tx 0%, HepG2 viability -7%, HT1080NT lethal -2%, TGFb SMAD3 inh 6% and IL-1B inflam inh 24.
`O=C(N1CCOCC1)N1c2ccccc2Sc2ccccc21` gave HT1080 IDH1KD tx 14µM*, HepG2 viability -30%, Giardia killer 15, HT1080NT lethal inconclusive, TGFb SMAD3 inh -4% and IL-1B inflam inh -10.
C/C(=N\Nc1ncc(Cl)cc1Cl)c1ccc(C#N)cc1 was read as HT1080 IDH1KD tx -8%, HepG2 viability 64%, Giardia killer 2, HT1080NT lethal -11%, TGFb SMAD3 inh -7% and IL-1B inflam inh -30.
`CC1(C(=O)NS(=O)(=O)c2ccc(Cl)s2)CCN1C(=O)Cc1ccccc1Cl` (stereo not given) gave HT1080 IDH1KD tx 0%, HepG2 viability 2%, HT1080NT lethal 10%, TGFb SMAD3 inh -6% and IL-1B inflam inh 24.
Screening COc1cccc(C(C(=O)NCC2CCCO2)N(C(=O)Cn2nnc3ccccc32)c2ccc(NC(C)=O)cc2)c1 (stereo not given) returned HT1080 IDH1KD tx 7%, HepG2 viability 5%, Giardia killer 8, HT1080NT lethal 6%, TGFb SMAD3 inh -1% and IL-1B inflam inh -63*.
`CCN(CC)C(=N)/C(C#N)=N/Nc1ccc(C)cc1` gave HT1080 IDH1KD tx -5%, HepG2 viability 16%, Giardia killer 18, HT1080NT lethal -8%, TGFb SMAD3 inh 18% and IL-1B inflam inh -54*.
O=C(N/N=C/c1cccs1)c1cncc(Br)c1 was read as HT1080 IDH1KD tx -13%, HepG2 viability 1%, Giardia killer 14, HT1080NT lethal -9%, TGFb SMAD3 inh -13% and IL-1B inflam inh -14.
`COc1ccccc1N(CC(=O)N/N=C/c1c(O)ccc2ccccc12)S(C)(=O)=O` gave HT1080 IDH1KD tx inconclusive, HepG2 viability -1%, Giardia killer 2, HT1080NT lethal inconclusive, TGFb SMAD3 inh -20% and IL-1B inflam inh -7.
CCOc1cc(CNCCCN2CCOCC2)cc(Br)c1OCc1ccccc1Cl was read as HT1080 IDH1KD tx 8.2µM*, HepG2 viability -93%, Giardia killer 9, HT1080NT lethal 7.3µM*, TGFb SMAD3 inh 14µM* and IL-1B inflam inh -101*.
COc1ccccc1C(=O)Nc1ccc2nc(SCC(=O)N3CCCC3)sc2c1 was read as HepG2 viability 2% and TGFb SMAD3 inh -1%.
Screening Cc1ccc(N(CC(=O)NN=C2CCN(C)CC2)S(=O)(=O)c2ccc(C)cc2)cc1 returned HT1080 IDH1KD tx 1%, HepG2 viability 0%, Giardia killer -8, HT1080NT lethal 1%, TGFb SMAD3 inh -2% and IL-1B inflam inh 0.
`COc1ccc(-c2csc(Nc3ccc(S(N)(=O)=O)cc3)n2)cc1OC` gave HT1080 IDH1KD tx -6%, HepG2 viability 1%, Giardia killer -12, HT1080NT lethal 3%, TGFb SMAD3 inh -4% and IL-1B inflam inh -64*.
[O-][n+]1onc2c1CCc1c-2nn(-c2ccccc2Cl)[n+]1[O-] was read as HT1080 IDH1KD tx 11µM*, HepG2 viability -37%, Giardia killer 3, HT1080NT lethal inconclusive, TGFb SMAD3 inh inconclusive and IL-1B inflam inh -74*.
`O=C(Nc1ccc2c(c1)OCO2)C(=O)c1c[nH]c2ccccc12` gave HT1080 IDH1KD tx inconclusive, HepG2 viability -19%, Giardia killer inconclusive, HT1080NT lethal inconclusive, TGFb SMAD3 inh 5% and IL-1B inflam inh -8.

Screening data: PubChem BioAssay, National Center for Advancing Translational Sciences (NCATS)
